Experimental data: PubChem BioAssay (NCATS)
“And” between values parts separate entries of the source, which are not always exact repeats. Identical values can stand only once. Results filed as inconclusive are left out. The source made the active and inactive calls. Calls come from the whole dose curve; as a rule, active = well fitted curve in the direction sought with a large enough effect; inconclusive = small, poorly fitted or top-dose-only effect, or another doubt; inactive = no such curve, though single readings can be large; an effect the other way counts as inactive or inconclusive.

Tests used:
[1] = biological target: Cellular tumor antigen p53 (Homo sapiens) (UniProt P04637); assay: Primary qHTS for small molecule compounds that upregulate eGFP-tagged delta133p53alpha (in N-terminal) cells. (AID 2060322); details: NCI-H358 eGFP-delta133p53alpha fluorescence, 24 h; activation: stronger effect = higher value; note: nearly all actives have a fitted effect of over 75% in size;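 for activation: cells pre-induced with doxycycline then dosed without doxycycline; series mostly up to about 56 µM; 0% = DMSO vehicle and 100% = reference activator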
Chain of Cellular tumor antigen p53 (Homo sapiens) (P04637 whole entry, looked up): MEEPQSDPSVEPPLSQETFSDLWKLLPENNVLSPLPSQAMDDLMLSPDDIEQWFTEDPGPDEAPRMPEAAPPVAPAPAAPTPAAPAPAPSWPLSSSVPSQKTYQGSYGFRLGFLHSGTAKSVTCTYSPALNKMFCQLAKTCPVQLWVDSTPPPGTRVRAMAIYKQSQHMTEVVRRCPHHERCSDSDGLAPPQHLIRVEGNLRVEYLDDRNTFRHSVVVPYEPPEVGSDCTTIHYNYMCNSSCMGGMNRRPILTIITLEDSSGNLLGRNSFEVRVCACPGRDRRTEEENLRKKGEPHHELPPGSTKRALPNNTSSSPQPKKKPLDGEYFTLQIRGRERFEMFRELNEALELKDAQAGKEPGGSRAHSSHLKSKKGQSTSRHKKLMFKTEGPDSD
Summary of the method: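 NCI-H358 cells pre-induced 24 h with 10 ng/ml doxycycline for eGFP-delta133p53alpha, plated dox-free and exposed 24 h at 37C to titrated compounds. Fixed, Hoechst-stained; gated GFP peak intensity by laser scanning cytometry, normalized to DMSO (0%) and 57.5 uM 5-azacytidine (100%).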

[2] = BET inhibitor-based combinations targeting novel dependencies in MECOM-rearranged (r) AML: SET-2 cell line (AID 2202231); details: SET-2 AML cells viability, CellTiter-Glo luminescence, 48 h; viability: stronger effect = lower value, concentration not given here; note: nearly all actives have a fitted effect of over 35% in size;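 for viability: plate controls were DMSO treated cells for no effect and wells without cells for full effect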
Summary of the method: (§1)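 A 48 hr incubation preceded viability reading by CellTiter-Glo, with 15 min room-temperature development. Dose series had 11 points; normalization used DMSO and empty wells; AUC was computed and mean-centered per line as Z-AUC.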

[3] = BET inhibitor-based combinations targeting novel dependencies in MECOM-rearranged (r) AML: OCI-AML3 cell line (AID 2202232); details: Potency: OCI-AML3 viability; note: nearly all actives have a fitted effect of over 35% in size;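 for viability (% of control): series mostly up to about 46 µM; plate controls were DMSO vehicle wells for no effect and wells without cells for full effect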
Summary of the method: as §1

[4] = BET inhibitor-based combinations targeting novel dependencies in MECOM-rearranged (r) AML: MV-4-11 cell line (AID 2202233); note: nearly all actives have a fitted effect of over 45% in size
Summary of the method: (§2)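 Each compound is tested in an 11-point concentration series against 500 seeded cells/well for 48 hr. The luminescent viability signal is normalized to DMSO and blank wells, then reduced to AUC and a cell-line-centred Z-AUC.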

[5] = BET inhibitor-based combinations targeting novel dependencies in MECOM-rearranged (r) AML: HNT-34 cell line (AID 2202234); note: nearly all actives have a fitted effect of over 35% in size;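 for viability (% of control): plate controls were vehicle wells for no effect and cell-free wells for full effect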
Summary of the method: as §2

[6] = BET inhibitor-based combinations targeting novel dependencies in MECOM-rearranged (r) AML: UCSD-AML1 cell line (AID 2202235); note: nearly all actives have a fitted effect of over 40% in size;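 for viability (% of control): series mostly up to about 46 µM; plate controls were DMSO vehicle wells for no effect and blank wells for full effect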
Summary of the method: as §2

[7] = BET inhibitor-based combinations targeting novel dependencies in MECOM-rearranged (r) AML: AML-191 cell line (AID 2202236; note: nearly all actives have a fitted effect of over 35% in size;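 for viability (% of control): plate controls were vehicle wells for no effect and wells without cells for full effect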)
Summary of the method: as §1

[8] = BET inhibitor-based combinations targeting novel dependencies in MECOM-rearranged (r) AML: AML-194 cell line (AID 2202237; note: nearly all actives have a fitted effect of over 40% in size;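 for viability (% of control): plate controls were vehicle wells for no effect and wells without cells for full effect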)
Summary of the method: as §1
Potency is the fitted concentration of half-maximal effect.

COc1cc(C)c(Sc2cnc(NC(=O)c3ccc(CNC(C)C(C)(C)C)cc3)s2)cc1C(=O)N1CCN(C(C)=O)CC1 (stereo not drawn)
active: Potency [1] 43.2 µM | Potency [2] 23.5 µM | Potency [3] 14.8 µM | Potency [4] 4.17 µM | Potency [5] 16.6 µM | Potency [6] 14.8 µM | Potency [7] 14.8 µM | Potency [8] 11.8 µM

O=S(=O)(O)CCSSCCS(=O)(=O)O
inactive: activation [1] -2.01% | viability [2] 104% | Potency [3] | Potency [4] | Potency [5] | Potency [6] | Potency [8]

CCCCC(CC)COC(=O)C(C#N)=C(c1ccccc1)c1ccccc1 (stereo not drawn)
inactive: activation [1] -10.7% and -6.01% | viability [2] 108% | Potency [3] | Potency [4] | Potency [5] | Potency [6] | Potency [8]

C=CC(=O)Nc1cc2c(Nc3ccc(F)c(Cl)c3)ncnc2cc1OCCCN1CCOCC1
active: Potency [1] 4.9 µM | Potency [2] 14.8 µM | Potency [3] 4.68 µM | Potency [4] 1.32 µM | Potency [5] 2.63 µM | Potency [6] 4.68 µM | Potency [8] 11.8 µM

CN(N=O)C(=O)N[C@@H]1[C@@H](O)[C@H](O)[C@@H](CO)O[C@@H]1O
inactive: activation [1] -14.1% | viability [2] 101% | Potency [3] | Potency [4] | Potency [5] | Potency [6] | Potency [8]

CCCCCN=C(N)N/N=C/c1c[nH]c2ccc(OC)cc12
active: Potency [2] 23.5 µM | Potency [3] 8.33 µM | Potency [4] 8.33 µM | Potency [5] 9.34 µM | Potency [6] 16.6 µM | Potency [7] 18.6 µM | Potency [8] 20.9 µM
inactive: activation [1] 9.6%

CC(C)C[C@@H](N)[C@H](O)C(=O)N[C@H](C(=O)N[C@H](C(=O)N[C@@H](CC(=O)O)C(=O)O)C(C)C)C(C)C
inactive: activation [1] -3.94% | viability [2] 110% | Potency [3] | Potency [4] | Potency [5] | Potency [6] | Potency [8]

C#C[C@]1(O)CC[C@H]2[C@@H]3CCc4cc(OC)ccc4[C@H]3CC[C@@]21C
inactive: activation [1] -5.08% | viability [2] 117% | Potency [3] | Potency [4] | Potency [5] | Potency [6] | Potency [8]

COc1ccc([C@@H]2CNC(=O)C2)cc1OC1CCCC1
inactive: activation [1] 7.46% | viability [2] 118% | Potency [3] | Potency [4] | Potency [5] | Potency [6] | Potency [8]

Cn1cc(C2=C(c3c4n(c5ccccc35)CCC(CN)C4)C(=O)NC2=O)c2ccccc21 (stereo not drawn)
inactive: viability [2] 103% | viability (% of control) [3] 88.4% [at 8.46 µM] | viability (% of control) [6] 97.4% [at 8.46 µM] | viability (% of control) [8] 98.9% [at 8.46 µM]
active: Potency [1] 27.3 µM | Potency [4] 4.81 µM | Potency [5] 5.39 µM

CC(C)[C@H](CO)Nc1nc(Nc2cccc(Cl)c2)c2ncn(C(C)C)c2n1
active: Potency [1] 24.3 µM | Potency [2] 16.6 µM | Potency [3] 18.6 µM | Potency [4] 3.72 µM | Potency [5] 16.6 µM | Potency [6] 26.3 µM | Potency [7] 14.8 µM | Potency [8] 16.6 µM

CCc1cc(C(N)=S)ccn1
inactive: activation [1] -7.53% and 9.71% | viability [2] 109% | Potency [3] | Potency [4] | Potency [5] | Potency [6] | Potency [7] | Potency [8]

Oc1ccc(-c2ccc(-c3cc(Nc4cccc(CNC5CC5)c4)n[nH]3)cc2)c(O)c1
active: Potency [1] 43.2 µM | Potency [2] 7.42 µM | Potency [3] 1.86 µM | Potency [4] 1.18 µM | Potency [5] 3.72 µM | Potency [6] 2.35 µM | Potency [7] 2.95 µM | Potency [8] 3.72 µM

CCC(=O)O[C@]1(C(=O)SCF)[C@H](C)C[C@H]2[C@@H]3C[C@H](F)C4=CC(=O)C=C[C@]4(C)[C@@]3(F)[C@@H](O)C[C@@]21C
inactive: activation [1] 17.6% and 0.401% | viability [2] 114% | Potency [3] | Potency [4] | Potency [5] | Potency [7]

CCCCCOC(=O)Nc1nc(=O)n([C@@H]2O[C@H](C)[C@@H](O)[C@H]2O)cc1F
inactive: activation [1] -37.9% | viability [2] 110% | Potency [3] | Potency [4] | Potency [5] | Potency [6] | Potency [8]

C=C(C)[C@@H]1CC[C@]2(C)CC[C@]3(C)[C@H](CC[C@@H]4[C@@]5(C)CC[C@H](O)C(C)(C)[C@H]5CC[C@]43C)[C@@H]12
inactive: activation [1] -1.45% | viability [2] 117% | Potency [3] | Potency [4] | Potency [5] | Potency [6] | Potency [7] | Potency [8]

Nc1nc(-c2nn(Cc3ccccc3F)c3ncccc23)nc(N)c1N1CCOCC1
inactive: activation [1] 6.49% | viability [2] 123% | Potency [4] | Potency [5] | Potency [6] | Potency [8]
active: Potency [3] 0.0018 µM

NC(=O)c1cnc(N[C@@H]2CCCC[C@@H]2N)nc1Nc1cccc(-n2nccn2)c1
active: Potency [1] 34.3 µM | Potency [2] 23.5 µM | Potency [3] 16.6 µM | Potency [4] 3.32 µM | Potency [5] 14.8 µM | Potency [6] 8.33 µM | Potency [7] 16.6 µM | Potency [8] 18.6 µM

O=C(NCCO[N+](=O)[O-])c1cccnc1
inactive: activation [1] -0.853% and 0.837% | viability [2] 114% | Potency [3] | Potency [5] | Potency [6] | Potency [8]
active: Potency [4] 4.68 µM

CC[C@H](NC(C)C)[C@H](O)c1ccc(O)c2[nH]c(=O)ccc12
inactive: activation [1] -13% and -16.9% | viability [2] 117% | Potency [3] | Potency [4] | Potency [5] | Potency [6] | Potency [7] | Potency [8]

Cc1cc(C2CCCCC2)n(O)c(=O)c1
inactive: activation [1] 25.4%
active: Potency [2] 18.6 µM | Potency [3] 10.5 µM | Potency [4] 4.17 µM | Potency [5] 10.5 µM | Potency [6] 16.6 µM | Potency [8] 10.5 µM

O=c1oc2c(O)c(O)cc3c(=O)oc4c(O)c(O)cc1c4c23
inactive: activation [1] -6.69% and -19.7% | viability [2] 113% | Potency [3] | Potency [4] | Potency [5] | Potency [6] | Potency [7] | Potency [8]

Cc1cnc(Nc2ccc(N3CCN(C)CC3)cc2)nc1Nc1cccc(S(=O)(=O)NC(C)(C)C)c1
active: Potency [2] 2.63 µM | Potency [3] 5.25 µM | Potency [4] 0.662 µM | Potency [5] 0.833 µM | Potency [6] 1.86 µM | Potency [8] 2.95 µM
inactive: activation [1] 28.8%

O=S(=O)(O)CCS
inactive: activation [1] 32.2% and 4.28% | viability [2] 120% | Potency [3] | Potency [4] | Potency [5] | Potency [6] | Potency [8]

NC(=O)C1CCCc2c1[nH]c1ccc(Cl)cc21 (stereo not drawn)
inactive: activation [1] 10.6% | viability [2] 104% | Potency [3] | Potency [4] | Potency [6] | Potency [7] | Potency [8]
